Data as given in the supplement of paper PMC9948646.

test system: gramicidin D channels in DC22:1PC lipid vesicles (bilayer-modifying potency); experiment: initial Tl+ fluorescence quench rate relative to no-drug control (NormRate, gramicidin monomer-dimer shift) (ratio (fold of control)); higher = stronger bilayer-modifying effect (equilibrium shifted toward conducting dimers), active = 1.5 or more; details: 10 µM; lipid concentration 50 µM; temperature: 25 °C
Description: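 Stopped-flow fluorescence quench assay: ANTS-loaded DC22:1PC large unilamellar vesicles doped with gramicidin D (1:2000), 50 µM lipid, equilibrated 10 min with 10 µM drug (0.1% DMSO), mixed with Tl+ quench buffer at 25°C. Initial quench rate (Tl+ influx) was fitted with a modified stretched exponential and normalised to the no-drug control rate (NormRate); duplicates from two independent LUV preparations (triplicates for 7 drugs).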

Initial Tl+ fluorescence quench rate, active:
COc1ccc(-c2cnc3cnc(-c4cccc(OC(C)C)c4)cn23)cc1 2.01
c1ccc(Oc2ccc(-c3cc(C4CCOCC4)[nH]n3)cc2)cc1 3.48
CCOc1ccccc1N[C@H](C)C(=O)Nc1cc(C(F)(F)F)ccc1N1CCOCC1 1.72
CC(=O)N1CCN(c2ccc(Oc3ccc(Cl)cc3O)cc2)CC1 1.51
COc1cccc(NC(=O)c2c(NC(=O)c3cccnc3)sc3c2CCC3)c1 1.55
COc1cc(CN2CCC3(C=Cc4ccccc43)CC2)cc2c1OCO2 2.43
O=C([C@@H](Cc1c[nH]c2ccccc12)NS(=O)(=O)c1ccc(Cl)cc1)N1CCCCC1 4.26

Initial Tl+ fluorescence quench rate, inactive:
Nc1ncc(-c2cn[nH]c2)cc1-c1nc2cc(Cl)cnc2[nH]1 1.08
Cc1cc(OCC(=O)NCc2ccccc2)c2cc(Br)ccc2n1 1.45
Cc1cc(O)nc(-n2nc(C)cc2C)n1 1.04
[H]/N=C(\N)c1ccc(-n2cc(-c3cc(/C(N)=N/[H])ccc3OC)nn2)cc1 1.05
CC(=O)Nc1ccc(-c2noc(C[C@@H]3CCCN(Cc4cccc(F)c4C)C3)n2)cc1 1.29
CC(=O)NC[C@H]1CN(c2ccc(-c3ccc(CNCc4cn[nH]n4)cc3)c(F)c2)C(=O)O1 1.37
CC[C@H](Sc1nc2ccccc2o1)C(=O)Nc1nccs1 1.18
C[C@H](C(N)=O)N1CCCC[C@H]1c1ccc(OCc2cccc(F)c2)cc1 1.21
c1ccc(C[C@@H]2CN(c3nccc(Oc4ccc(-n5ccnc5)cc4)n3)CCN2)cc1 1.26
COc1ccc(-c2nc(-c3cccc(NC(=O)Cc4ccc(F)cc4)c3)no2)cc1OC 1.47
CCOc1ccc2cc(-c3nn(C(C)(C)C)c(N)c3C(N)=O)cnc2c1 1.21
CC(=O)Nc1ccc(NC(=O)c2cc(-c3cc(Cl)ccc3O)[nH]n2)cc1 1.06
CCCc1ccc(S(=O)(=O)Nc2ccc(CN3CCN(CC4CC4)CC3)cc2)cc1 1.42
CC(=O)NC[C@H]1CN(c2ccc(N3CCSCC3)c(F)c2)C(=O)O1 1.09
Nc1ncnc2[nH]nc(Cc3cccc4ccccc34)c12 1.15
Cc1cc(Nc2ccc(C(F)(F)F)cc2)n2ccnc2n1 1.05
